This note sets out measurements from PubChem BioAssay (NCATS).

The structures appear in SMILES notation. Several values for one entry are separate records, joined by “and”; a condition that tells them apart may be missing. Equal values may be shown once. Results filed as inconclusive are left out. Some structures have more than one record in an assay (separate samples or runs), and their calls can disagree. Activity calls are given as the source filed them. Calls come from the whole dose curve; as a rule, active = well fitted curve in the direction sought with a large enough effect; inconclusive = small, poorly fitted or top-dose-only effect, or another doubt; inactive = no such curve, though single readings can be large; an effect the other way counts as inactive or inconclusive.

The nature of test [1]: P-glycoprotein substrates identified in KB-3-1 adenocarcinoma cell line, qHTS therapeutic library screen (AID 1346986). Note: nearly all actives have a fitted effect of over 60% in size.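 Note: potency is for cytotoxicity meaning loss of cell viability.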 The procedure, abridged: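 KB-3-1 parental and colchicine-selected P-gp-overexpressing KB-8-5-11 cells (colchicine omitted during assay), 500 cells/well, dosed in dose-response for 72 h at 37 °C; CellTiter-Glo luminescence. Cytotoxic: curve class -1.1 to -2.4, max response >50%, AC50 < 10 uM.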
On the technique in general: qHTS replaces the single test concentration by a dilution series.

The nature of test [2]: P-glycoprotein substrates identified in KB-8-5-11 adenocarcinoma cell line, qHTS therapeutic library screen (AID 1346987). Note: nearly all actives have a fitted effect of over 65% in size. The procedure, abridged:
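KB-8-5-11, a colchicine-selected P-gp-overexpressing KB-3-1 subline, was grown without colchicine for the assay. Cells were seeded at 500 cells/well, dosed in concentration-response and incubated 72 h at 37 degree C, 5% CO2. Viability was read by CellTiter-Glo luminescence.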

Test [3] in a line: NS1 protein of Zika virus - qHTS assay to identify small molecule inhibitors in human HEK 293 cells (AID 1347053). Note: nearly all actives have a fitted effect of over 55% in size. Summed up:
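Following 20 h seeding, HEK 293 cells took compound, then 1 h later ZIKV MR766 (MOI = 0.5). Incubation ran 24 h at 37 C before TR-FRET detection of NS1; a drop in signal indicates inhibition.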

Test [4] in a line: qHTS of pediatric cancer cell lines to identify multiple opportunities for drug repurposing: Primary screen for TC32 cells (AID 1347089). Note: nearly all actives have a fitted effect of over 60% in size. The procedure, abridged: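 TC32 cells, 500-1,000/well in growth medium, compound-treated 48 h at 37 °C; viability from CellTiter-Glo luminescence. Primary screen: MIPE 11-point (0.78 nM–46 µM final), NPC 8-point (0.59 nM–46 µM final); confirmatory at 11-point dilutions.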

Test [5] is described as follows: qHTS of pediatric cancer cell lines to identify multiple opportunities for drug repurposing: Primary screen for DAOY cells (AID 1347090). Note: nearly all actives have a fitted effect of over 55% in size. The procedure, abridged:
(§1)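 Viability measured as metabolically active cells via CellTiter-Glo luminescence following 48 hours of compound exposure, 11-point dilutions in confirmatory testing. 500-1,000 cells/well plated 5 hours before dosing; controls were DMSO and 2.3 µM bortezomib.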

Test [6] is described as follows: qHTS of pediatric cancer cell lines to identify multiple opportunities for drug repurposing: Primary screen for SJ-GBM2 cells (AID 1347091). The procedure, abridged:
as §1

A short description of test [7]: qHTS of pediatric cancer cell lines to identify multiple opportunities for drug repurposing: Primary screen for A673 cells (AID 1347092). Note: nearly all actives have a fitted effect of over 45% in size. The procedure, abridged: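 A673 cells (500-1,000 cells/well) were treated 48 hours at 37 degrees C with compounds at 11-point (0.78 nM to 46 µM) or 8-point (0.59 nM to 46 µM) dilutions. Viability read by CellTiter-Glo luminescence; concentration-response curves fitted.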

The nature of test [8]: qHTS of pediatric cancer cell lines to identify multiple opportunities for drug repurposing: Primary screen for SK-N-MC cells (AID 1347093). Summed up:
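Metabolically active cells were quantified by ATP-dependent luminescence (CellTiter-Glo, 15 min at room temperature) following 48 h treatment. Cells had been plated at 500-1,000 per well and settled for 5 h beforehand.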

Test [9] can be described thus: qHTS of pediatric cancer cell lines to identify multiple opportunities for drug repurposing: Primary screen for NB-EBc1 cells (AID 1347095). The procedure, abridged:
(§2)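 CRCs from 8- or 11-point titrations (lowest final 0.59 nM NPC, 0.78 nM MIPE). Cell viability: CellTiter-Glo after 48 h incubation, 15 min room-temperature development, luminescence imaging.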

The nature of test [10]: qHTS of pediatric cancer cell lines to identify multiple opportunities for drug repurposing: Primary screen for U-2 OS cells (AID 1347096). Note: nearly all actives have a fitted effect of over 50% in size. The procedure, abridged: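 Viability after 48 h compound treatment at 37C, 500-1,000 cells/well, read as ATP luminescence with CellTiter-Glo. Primary screens used 11-point (MIPE, 0.78 nM-46 µM) or 8-point (NPC, 0.59 nM-46 µM) final concentrations; follow-up screens used 11-point dilutions.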

Test [11] is described as follows: qHTS of pediatric cancer cell lines to identify multiple opportunities for drug repurposing: Primary screen for BT-37 cells (AID 1347094). The procedure, abridged:
as §2

Test [12] can be described thus: qHTS of pediatric cancer cell lines to identify multiple opportunities for drug repurposing: Primary screen for Saos-2 cells (AID 1347097). Note: nearly all actives have a fitted effect of over 40% in size. The procedure, abridged: as §2
The nature of test [13]: qHTS of pediatric cancer cell lines to identify multiple opportunities for drug repurposing: Primary screen for SK-N-SH cells (AID 1347098). Note: nearly all actives have a fitted effect of over 65% in size. Summed up: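 Cells (500-1,000/well) rested 5 h, then received compounds for 48 h; metabolically active cells were measured by CellTiter-Glo luminescence. Final concentrations spanned up to 46 µM (MIPE, 11-point) or 0.59 nM-46 µM (NPC, 8-point) in primary screens, 11-point in follow-ups.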
Potency is the fitted concentration of half-maximal effect.

For `CCC[C@@H](NC(=O)[C@@H]1[C@H]2CCC[C@@H]2CN1C(=O)[C@@H](NC(=O)[C@@H](NC(=O)c1cnccn1)C1CCCCC1)C(C)(C)C)C(=O)C(=O)NC1CC1`, the Potency entry in test [1], in [2], in [3], in [4], in test [5] and in [7] was “inactive” each time. The Potency result in [9] and in [10] was “inactive” in each case. Besides, the Potency in [6] is 18.7 µM (active); in test [8], 23.5 µM (active).
As to `C[C@@]1(c2cc(-c3cncnc3)c(F)cc2F)CCSC(N)=N1`, the Potency result in test [1], in test [2], in test [3], in [4] and in [10] was “inactive” in each case. Further, the Potency in [6] is 4.69 µM (active); in test [7] it was 0.0469 µM (active); in test [8], 2.96 µM (active); in test [11], 3.06 µM (active); in test [9], 8.33 µM (active); in test [12], 2.96 µM (active). Further, the Potency in [13] was 12.1 µM (active).
Regarding `Cc1ccc(S(=O)(=O)Nc2nc3ccccc3nc2Nc2ccc3nsnc3c2)cc1`, the Potency entry is “inactive and 20.6 µM (active)” in [1]; “inactive and 2.91 µM (active)” in [2]; 0.407 µM (active) in test [5]; 0.0575 µM (active) in [6]; 0.0013 µM (active) in [7]; 0.0512 µM (active) in [8]. In addition, the results for the Potency in test [11], in [9] and in [12] were 0.0376 µM (active), 0.645 µM (active) and 0.0457 µM (active), respectively. Also, the Potency result in [3] and in [4] was “inactive” throughout.
Turning to `Cc1ccccc1C(=O)c1ccc(Nc2ccc(Br)cc2N)cc1Cl`, the Potency in test [1] was 14.6 µM (active); in [2] it was 20.6 µM (active); in test [3], 9.35 µM (active); in test [6], 23.5 µM (active); in test [7], 18.7 µM (active); in test [8], 16.6 µM (active). For the same compound, the Potency in test [12] is 18.7 µM (active). Also, the Potency entry in test [4] and in test [13] was “inactive” throughout.
As for `COc1cccc(OC)c1-c1cc(C(=O)NC2(C(=O)O)C3CC4CC(C3)CC2C4)nn1-c1ccnc2cc(Cl)ccc12` (centres undefined), the Potency result in [1], in test [2], in test [3], in test [4], in [5] and in [7] was “inactive” each time. In addition, the Potency result in test [11] and in [12] was “inactive” throughout. The Potency in test [8] is 18.7 µM (active).
Consider `N=C1SC(=Cc2ccc(-c3ccc4c(c3)C(=O)NC4=O)o2)C(=O)N1c1ccc(Br)cc1`, for which the Potency result in [1], in test [2], in test [3], in [4], in test [5] and in test [7] was “inactive” throughout. In addition, the Potency result in test [8], in [10], in test [12] and in test [13] was “inactive” in each case. Moreover, the Potency in [6] is 2.64 µM (active); in test [9], 3.72 µM (active).
For the compound `CC(=O)O[C@]1(C(C)=O)CC[C@H]2[C@@H]3C=C(Cl)C4=CC(=O)[C@@H]5C[C@H]5[C@]4(C)[C@@H]3CC[C@@]21C`, the Potency result in [1], in [2], in [3], in test [4] and in test [10] was “inactive” in each case. Besides, the Potency is 9.35 µM (active) in test [6]; 0.469 µM (active) in test [7]; 7.43 µM (active) in [8]; 16.6 µM (active) in test [9]; 12.1 µM (active) in [13].
`CC(C)CN(C[C@@H](O)[C@H](Cc1ccccc1)NC(=O)O[C@H]1CO[C@H]2OCC[C@H]21)S(=O)(=O)c1ccc(N)cc1`: the Potency entry in [1], in test [2], in test [3], in test [4], in [6] and in [13] was “inactive” throughout. In addition, the Potency in test [5] was 14.8 µM (active); in test [7] it was 5.9 µM (active); in test [11] it was 6.11 µM (active).
As to `O=C(NC[C@H](O)CO)c1ccncc1Nc1ccc(I)cc1F`, the Potency result in [1], in [2], in test [3], in test [4] and in test [6] was “inactive” in each case. Further, the Potency in [13] is 21.5 µM (active).
With `O=C(CO)N1CCC(c2[nH]nc(-c3ccc(Cl)cc3)c2-c2ccncn2)CC1`, the Potency entry in test [1], in [2], in [3], in [4], in [5] and in test [7] was “inactive” in each case. In addition, the Potency result in [8], in test [9] and in test [13] was “inactive” each time.
Consider `COc1ccc(-c2ccc3ncc4c(c3c2)n(-c2ccc(N3CCNCC3)c(C(F)(F)F)c2)c(=O)n4C)cn1`, for which the Potency in test [1] was 0.0231 µM (active); in [2] it was 8.3 nM (active) and 184 nM (active) and 206 nM (active); in test [3], 6.62 µM (active); in [4] it was 0.0165 µM (active); in [5], 0.59 µM (active); in [6], 0.0132 µM (active). For the same compound, the Potency in test [7] was 0.372 µM (active); in test [8], 0.0037 µM (active); in [11], 0.0306 µM (active); in [9], 0.0148 µM (active); in [10] it was 7.43 µM (active); in test [12] it was 0.418 µM (active). Also, the Potency in [13] is 0.0857 µM (active).
Turning to `CN(C)c1ccccc1CN1CCCN(Cc2ccccc2N(C)C)C1c1ccncc1`, the Potency result in test [1], in [2], in test [4] and in test [5] was “inactive” in each case. In addition, the Potency in test [3] is 11.8 µM (active); in [7] it was 18.7 µM (active); in test [9], 20.9 µM (active).
With `C[C@]12CC[C@@H]3c4ccc(O)cc4CC[C@H]3[C@H]1[C@@H](O)[C@@H](O)[C@H]2O`, the Potency entry in test [1], in test [2], in test [3], in [4], in [6] and in [11] was “inactive” throughout. Moreover, the Potency result in [9] and in test [10] was “inactive” in each case. The Potency in [7] is 14.8 µM (active).
In the case of `O=C(O)CCC=CCC[C@@H]1[C@H](N2CCCCC2)[C@@H](O)C[C@@H]1OCc1ccc(-c2ccccc2)cc1`, the Potency result in [1], in [2], in test [3], in test [4], in test [6] and in test [11] was “inactive” each time. Besides, the Potency result in test [9] and in test [10] was “inactive” each time. Moreover, in [8], the Potency was 26.4 µM (active).
As for `O=c1cc(-c2ccc(O)c(O)c2)oc2cc(O)cc(O)c12`, the Potency result in test [1], in test [2], in test [3], in test [4], in test [5] and in test [6] was “inactive” throughout. The Potency entry in [11], in [9] and in test [12] was “inactive” throughout.
Regarding `NC(=O)c1ccc(N(C(N)=O)c2c(F)cccc2F)nc1-c1ccc(F)cc1F`, the Potency result in [1], in [2], in test [3], in [4], in test [6] and in [11] was “inactive” each time. In addition, the Potency entry in test [9], in [10] and in test [12] was “inactive” each time. Further, the Potency in test [5] is 14.8 µM (active).
